According to PubChem BioAssay AID1159580 (chemical genetic matrix, 2015):
Among all 5,500 compounds or so, about 2,000 (36%) were called active. Another 18% or so got no clear call; they are omitted. This is one part of the list. Unmarked numbers belong to inactive results. Cut-off read from the data, not from the text of the source: active = normalized growth mostly below about 0.91 (no sharp cut-off); inconclusive = no clear call, values can overlap the other calls; inactive = mostly above about 0.92.

Assay: chemical genetic growth profiling, strain panel (AID 1159580);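 note: tested at 20 µM; growth read once vehicle control cultures reached saturation at 30 °C; 1 = growth at the plate median or of vehicle wells; lower values mean less growth of the strain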
Conditions: growth OD
[1] = S. cerevisiae deletion strains, locus YAL013W, strain DEP1, stronger effect = lower value
[2] = S. cerevisiae deletion strains, locus YBR229C, strain ROT2, stronger effect = lower value
[3] = S. cerevisiae deletion strains, locus YDL101C, strain DUN1, stronger effect = lower value
[4] = S. cerevisiae deletion strains, locus YDR150W, strain NUM1, stronger effect = lower value
[5] = S. cerevisiae deletion strains, locus YEL061C, strain CIN8, stronger effect = lower value
[6] = S. cerevisiae deletion strains, locus YGR078C, strain PAC10, stronger effect = lower value
[7] = S. cerevisiae deletion strains, locus YGR229C, strain SMI1, stronger effect = lower value
[8] = S. cerevisiae deletion strains, locus YHR030C, strain SLT2, stronger effect = lower value
[9] = S. cerevisiae deletion strains, locus YHR087W, strain rtc3, stronger effect = lower value
[10] = S. cerevisiae deletion strains, locus YJR043C, strain POL32, stronger effect = lower value
[11] = S. cerevisiae deletion strains, locus YJR075W, strain HOC1, stronger effect = lower value
[12] = S. cerevisiae deletion strains, locus YKL190W, strain CNB1, stronger effect = lower value
[13] = S. cerevisiae deletion strains, locus YLR039C, strain RIC1, stronger effect = lower value
[14] = S. cerevisiae deletion strains, locus YLR058C, strain SHM2 (second series), stronger effect = lower value
[15] = S. cerevisiae deletion strains, locus YLR085C, strain ARP6, stronger effect = lower value
[16] = S. cerevisiae deletion strains, locus YLR262C, strain YPT6, stronger effect = lower value
[17] = S. cerevisiae deletion strains, locus YML094W, strain GIM5, stronger effect = lower value
[18] = S. cerevisiae deletion strains, locus YMR219W, strain ESC1, stronger effect = lower value
[19] = S. cerevisiae deletion strains, locus YMR263W, strain SAP30, stronger effect = lower value
[20] = S. cerevisiae deletion strains, locus YNL153C, strain GIM3, stronger effect = lower value
[21] = S. cerevisiae deletion strains, locus YNL298W, strain CLA4 (second series), stronger effect = lower value
[22] = S. cerevisiae deletion strains, locus YNL322C, strain KRE1, stronger effect = lower value
[23] = S. cerevisiae deletion strains, locus YNR030W, strain Alg12, stronger effect = lower value
[24] = S. cerevisiae deletion strains, locus YPL055C, strain LGE1, stronger effect = lower value
[25] = S. cerevisiae deletion strains, locus YPL241C, strain CIN2, stronger effect = lower value
[26] = S. cerevisiae deletion strains, locus YPR135W, strain CTF4, stronger effect = lower value
[27] = S. cerevisiae deletion strains, locus YDL134C, strain PPH21, stronger effect = lower value
[28] = S. cerevisiae deletion strains, locus YJL187C, strain SWE1, stronger effect = lower value
[29] = S. cerevisiae deletion strains, locus YOL006C, strain TOP1, stronger effect = lower value
[30] = S. cerevisiae deletion strains, locus YMR307W, strain GAS1, stronger effect = lower value
[31] = S. cerevisiae deletion strains, locus YAL040C, strain CLN3, stronger effect = lower value
[32] = S. cerevisiae deletion strains, locus YCL061C, strain MRC1 (second series), stronger effect = lower value
[33] = S. cerevisiae deletion strains, locus YDR363W, strain ESC2, stronger effect = lower value
[34] = S. cerevisiae deletion strains, locus YER002W, strain NOP16, stronger effect = lower value
[35] = S. cerevisiae deletion strains, locus YNL175C, strain NOP13, stronger effect = lower value
[36] = S. cerevisiae deletion strains, locus YNL197C, strain WHI3, stronger effect = lower value
[37] = S. cerevisiae deletion strains, locus YNL224C, strain SQS1, stronger effect = lower value
[38] = S. cerevisiae deletion strains, locus YOR083W, strain WHI5 (second series), stronger effect = lower value

CSc1nsc(SC)c1C(=O)NC(=O)Nc1ccc(F)cc1F
normalized growth [1]: 1.01
normalized growth [2]: 1.01
normalized growth [3]: 1.04
normalized growth [4]: 1.04
normalized growth [5]: 1.01
normalized growth [6]: 1.01
normalized growth [7]: 1.02
normalized growth [8]: 1.1
normalized growth [9]: 1.02
normalized growth [10]: 1.01
normalized growth [11]: 1.01
normalized growth [12]: 1.02
normalized growth [13]: 1.03
normalized growth [14]: 1
normalized growth [15]: 1.02
normalized growth [16]: 1
normalized growth [17]: 1.08
normalized growth [18]: 1
normalized growth [19]: 0.993
normalized growth [20]: 1.01
normalized growth [21]: 1.04
normalized growth [22]: 1.02
normalized growth [23]: 1.03
normalized growth [24]: 1.08
normalized growth [25]: 1.07
normalized growth [26]: 1.07

COc1ccccc1NC(=O)NCCSCc1ccccc1Cl
normalized growth [1]: 0.979
normalized growth [2]: 0.981
normalized growth [3]: 1.03
normalized growth [27]: 0.978
normalized growth [4]: 0.968
normalized growth [5]: 0.983
normalized growth [6]: 0.993
normalized growth [7]: 0.984
normalized growth [8]: 0.877
normalized growth [9]: 0.976
normalized growth [28]: 1.01
normalized growth [10]: 1.01
normalized growth [11]: 1.01
normalized growth [13]: 0.887
normalized growth [14]: 1
normalized growth [15]: 1.07
normalized growth [16]: 0.931
normalized growth [17]: 0.963
normalized growth [18]: 0.988
normalized growth [19]: 1.01
normalized growth [20]: 1.01
normalized growth [21]: 0.974
normalized growth [22]: 0.985
normalized growth [23]: 0.971
normalized growth [29]: 0.954
normalized growth [24]: 0.927
normalized growth [25]: 1.04
normalized growth [26]: 0.88
normalized growth (S. cerevisiae strains, strain wild type, stronger effect = lower value): 0.978

Cc1cc(C)c(CSCCNC(=O)Nc2ccc(F)cc2F)c(C)c1
normalized growth [1]: 1.02
normalized growth [2]: 1.01
normalized growth (S. cerevisiae deletion strains, locus YCL061C, strain MRC1, stronger effect = lower value): 1.03
normalized growth [3]: 1.03
normalized growth [27]: 1.01
normalized growth [4]: 0.942
normalized growth [5]: 1.01
normalized growth [6]: 1.03
normalized growth [7]: 1.02
normalized growth [8]: 1.08
normalized growth [9]: 1.02
normalized growth [28]: 1.03
normalized growth [10]: 1.02
normalized growth [11]: 1.03
normalized growth [12]: 1.02
normalized growth [13]: 1.05
normalized growth [14]: 1.02
normalized growth [15]: 1.28 [resistant] (active)
normalized growth [16]: 1.03
normalized growth [17]: 1.04
normalized growth [18]: 1.01
normalized growth [19]: 0.937
normalized growth [30]: 1.29
normalized growth [20]: 1.01
normalized growth [21]: 1.03
normalized growth [22]: 1.02
normalized growth [23]: 1.04
normalized growth [29]: 1.18
normalized growth [24]: 0.908
normalized growth [25]: 1.13
normalized growth [26]: 1.11

CC(C)[C@@]1(NC(=O)[C@@H]2C[C@@H]3c4cccc5[nH]cc(c45)C[C@H]3N(C)C2)O[C@@]2(O)[C@@H]3CCCN3C(=O)[C@H](Cc3ccccc3)N2C1=O
normalized growth [1]: 0.941
normalized growth [31]: 0.972
normalized growth [32]: 0.974
normalized growth [33]: 0.945
normalized growth [34]: 0.981
normalized growth [6]: 0.996
normalized growth [30]: 0.985
normalized growth [35]: 0.987
normalized growth [36]: 1.02
normalized growth [37]: 1
normalized growth [22]: 0.924
normalized growth [38]: 1
normalized growth [24]: 0.91
normalized growth [25]: 0.985

CN1CC(C(=O)NC2(C)OC3(O)C4CCCN4C(=O)C(Cc4ccccc4)N3C2=O)CC2c3cccc4[nH]cc(c34)CC21 (centres undefined)
normalized growth [31]: 0.995
normalized growth [32]: 0.992
normalized growth [4]: 0.99
normalized growth [33]: 0.974
normalized growth [34]: 0.988
normalized growth [19]: 0.987
normalized growth [30]: 0.965
normalized growth (S. cerevisiae deletion strains, locus YNL128W, strain TEP1, stronger effect = lower value): 0.994
normalized growth [35]: 1.01
normalized growth [36]: 0.985
normalized growth [37]: 1
normalized growth [38]: 0.98
normalized growth [24]: 0.905
normalized growth [25]: 0.995
